HIF-2a inh = HIF-2a reporter inhibitors, primary screen, luminescence, 786-0 RCC cells; 786-0 RCC cells HIF-2a reporter, luciferase luminescence, overnight; inhibition, % at 18.8 µM; 360,000 compounds, 0.72% hits; AID 624352, 2012;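 active = inhibition of the luminescence signal of 40% or more relative to plate controls, in a single-dose primary screen at 18.75 µM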
KKLEB cytotox = cytotoxicity in KKLEB CF airway cells, primary screen, cytotoxicity control for CF NF-kB inhibitor project, cell-based, uHTS, fluorescence assay plates | KKLEB CF airway cells viability, ATPlite luminescence, overnight; hits give low values; cells stimulated with P. aeruginosa culture filtrate | activity change (cytotoxicity), % at 5 µM | 360,000 compounds, 0.36% hits;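 active = corrected activity change at or below -50% at 5 µM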
CF NFkB block = inhibitors of PAF-induced NF-kB signaling, primary screen, cell-based, GFP fluorescence, uHTS. KKLEB NF-kB-GFP reporter, GFP fluorescence overnight. inhibition, % at 5 µM. 360,000 compounds, 0.86% hits;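 active = at least 50% inhibition at 5 µM, scaled per plate between neutral and stimulator controls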;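 also: PAF is a Pseudomonas aeruginosa culture filtrate used as stimulus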
iPSC survival up = enhancers of single-cell hiPSC survival, primary screen, ATPlite luminescence; AID 602274, 2012; 360,000 compounds, 0.044% hits; survival enhancement, % at 20 µM; 100% = ROCK inhibitor wells, 0% = DMSO; in the data active = survival enhancement above about 18%;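 also: cells exposed to compounds for 16 hours before the ATP read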
TWEAK Fn14 block = inhibitors of TWEAK-Fn14 signaling, primary screen, luciferase reporter cells, uHTS; TWEAK-stimulated Fn14 reporter cells, luciferase luminescence, 8 h; 360,000 compounds, 2% hits; AID 1159606, 2016; inhibition, % at 10 µM; in the data active = inhibition above about 50%
LGR2 antag = inhibitors of bursicon-induced LGR2 CRE-luciferase signal, primary screen, cell-based, HEK293, CRE-luciferase reporter, bursicon stimulation; Drosophila bursicon receptor LGR2 (rickets); bursicon-stimulated, 4 h; inhibition, % at 9.99 µM; 380,000 compounds, 0.35% hits; AID 720647, 2013;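 active = drop in luminescence signal, shown as inhibition above about 50% in the replicate tests, limit read from the data, passing the limit was not always enough; inconclusive = probably only some replicates passing the limit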;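 also: agonist challenge used bursicon conditioned medium at about half maximal strength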
Hits are given with their value; n = inactive; u = inconclusive; x = no result given; ! = not confirmed by another sample. Compounds with a hit are over-represented: about 2.3% of the library has one in this group of screens.

SMILES	HIF-2a inh	KKLEB cytotox	CF NFkB block	iPSC survival up	TWEAK Fn14 block	LGR2 antag
CO[C@H]1CN(C)C(=O)c2ccc(NC(=O)Nc3cccc(Cl)c3)cc2OC[C@H](C)NC[C@H]1C	x	x	x	x	x	n
O=C(NCC(c1cccnc1)N1CCN(c2ccccc2F)CC1)C1CCCCC1 (stereo not drawn)	n	n	n	n	85	x
CC12C=CC(=O)C=C1CCC1C2C(=O)CC2(C)C1CCC2(O)C(=O)CO (stereo not drawn)	n	n	n	n	n	n
C[C@H]1CN([C@@H](C)CO)S(=O)(=O)c2ccc(C#CCN(C)C)cc2O[C@H]1CN(C)C	x	x	x	x	x	n
C[C@@H]1CCCCO[C@@H](CN(C)Cc2ccncc2)[C@H](C)CN([C@H](C)CO)C(=O)c2cc(NC(=O)c3ccccc3)ccc2O1	x	x	x	x	x	n
O=C(NCCc1ccccc1)c1cccc(N2CCCC2=O)c1	n	n	n	n	82.7	x
COC(=O)c1c(NC(=O)C2SC(=NC3CCCCC3)C(C(N)=O)=C2N)sc2c1CCCC2 (stereo not drawn)	n	n	n	n	n	n
COc1cccc(NC(=O)N(C)C[C@H]2Oc3ncc(C4=CCCCC4)cc3C(=O)N([C@H](C)CO)C[C@@H]2C)c1	x	x	x	x	x	n
O=[N+]([O-])c1ccc(-c2nc3ccc([N+](=O)[O-])cc3[nH]2)cc1	n	n	n	n	n	x
C[C@H](CO)N1C[C@H](C)[C@@H](CN(C)S(=O)(=O)c2cn(C)cn2)OCCCC[C@H](C)Oc2ccc(NC(=O)NC3CCCCC3)cc2C1=O	x	x	x	x	x	n
COc1cc(CNc2ncnc3c2ncn3[C@H]2CN(Cc3ccc(-c4ccccc4)cc3)C[C@@H](CO)O2)cc(OC)c1OC	n	n	n	n	69	n
O=C(N/N=C/c1cccs1)c1n[nH]c2c1CCC2	n	n	n	n	57	u
Oc1ccccc1/C=N/Nc1nccnc1Cl	n	n	n	n	n	x
COCCn1c(C)cc(C(=O)CSc2nc3ccccc3s2)c1C	n	n	n	n	51	61
Cc1ccc(NC(=O)c2ccc3c(c2)OCCO3)cc1	n	n	n	n	67.9	x
Cc1noc(C)c1NC(=O)N(C)C[C@@H]1OCCCC[C@H](C)Oc2ccc(N(C)C)cc2C(=O)N([C@@H](C)CO)C[C@@H]1C	x	x	x	x	x	n
C[n+]1c2cc(N)ccc2cc2ccc(N)cc21	41!	n	n	n	n	n
C[C@H]1CN([C@@H](C)CO)C(=O)c2cccc(NC(=O)Nc3cccc4ccccc34)c2O[C@@H]1CN(C)S(C)(=O)=O	x	x	x	x	x	n
Cn1c(SCC(=O)c2ccc(F)cc2)nc2cccnc21	n	n	n	n	61.3	x
Cc1cccc(NC(=O)CSc2nc3ccccc3c3nc(CCc4c(C)n[nH]c4C)nn23)c1	n	n	n	n	60	x
Cc1sc(NC(=O)CSc2nnc(COc3ccccc3)n2C)c(C#N)c1C	n	n	n	n	n	x
COc1ccc(NS(=O)(=O)c2cc(NC(=O)Cc3cccs3)ccc2C)cc1	n	n	n	n	94.2	x
O=C(c1cc(-c2ccccc2)n[nH]1)N1CCc2c([nH]c3ccccc23)C1c1ccccn1 (stereo not drawn)	n	n	n	n	59.2	n
CN(C)c1ccc(-c2ccnc3c2CC(C)(C(=O)Nc2ccc(Cl)c(C(F)(F)F)c2)O3)cc1 (stereo not drawn)	n	n	n	19.7	n	x
CN(C)/C=N/C(=S)Nc1ccccc1Cl	n	n	n	n	n	x
SMILES	HIF-2a inh	KKLEB cytotox	CF NFkB block	iPSC survival up	TWEAK Fn14 block	LGR2 antag
COc1ccc(NC(=O)C2=Cc3ccccc3OC2)cc1	n	n	n	n	51.5	n
O=C(NCc1ccccc1)C1=C[C@H](C2CCCCC2)C[C@H](OCCCCO)O1	n	n	n	n	n	n
CO[C@H]1CC[C@H]2CCN(C)C(=O)[C@@H](C)[C@H](OC)CN(C)C(=O)c3cccc(C#N)c3OC[C@@H]1O2	x	x	x	x	x	n
COc1ccc(S(=O)(=O)N(C)C[C@H]2OCCCC[C@@H](C)Oc3ccc(NS(=O)(=O)c4cn(C)cn4)cc3C(=O)N([C@@H](C)CO)C[C@H]2C)cc1	x	x	x	x	x	n
NS(=O)(=O)c1ccc(NC(=O)CCC(=O)c2cccs2)cc1	n	n	n	n	n	n
COc1ccc(N=C2C(=Nc3ccc(OC)cc3)N(c3ccccc3)C(=S)N2C(=O)c2ccc(Cl)cc2)cc1	n	n	n	n	65.6	x
O=c1cc(-c2ccccc2)nc(Sc2ccc([N+](=O)[O-])cc2[N+](=O)[O-])[nH]1	n	n	n	n	52	n
COc1ccc(CN2C(=O)C(C)=C(C)C2OC)cc1 (stereo not drawn)	n	n	n	n	90	n
O=C(Nc1ccccc1)c1cc(C2CCCN(C(=O)C3CC3)C2)on1 (stereo not drawn)	n	n	n	n	93	84
COc1cc(C=C(c2nc3ccccc3s2)c2nc3ccccc3s2)cc(OC)c1O	n	n	n	n	n	n
COC(=O)C[C@@H]1C=C[C@@H](NC(=O)c2ccccc2)[C@H](CO)O1	x	x	x	x	x	n
CNC[C@@H]1OCCCC[C@H](C)Oc2ccc(NC(=O)NC3CCCCC3)cc2C(=O)N([C@@H](C)CO)C[C@H]1C	x	x	x	x	x	n
CC(=O)Nc1ccc2c(c1)C(=O)N(C)[C@@H]1CC[C@@H](CC(=O)NCCCN3CCOCC3)O[C@@H]1CO2	x	x	x	x	x	n
COc1ccc(CN(C)CCCn2cnc3c(OC)ncnc32)cc1OC	n	n	n	25	n	n
COCCNC(=O)C[C@@H]1C[C@H]2c3cc(NC(=O)NC4CCCC4)ccc3O[C@H]2[C@@H](CO)O1	x	x	x	x	x	n
CCOc1ccc(-c2nc(-c3cccnc3)no2)cc1	n	n	n	n	67	x
COc1cccc(/C=N/Nc2ncnc3scc(-c4ccccc4)c23)c1O	n	n	n	n	63	n
CC(C)c1c(C(=O)N/N=C/c2ccc(OCc3ccc(F)cc3)cc2)nnn1-c1nonc1N	n	n	n	n	n	n
CCCCC(=O)N/N=C/c1ccc(Sc2cccc3cccnc23)o1	n	n	n	n	107.2	x
CCn1c(-c2ccccc2)c(C(=O)CCl)c2ccccc21	n	-102	106	n	n	n
Cc1[nH]n(-c2ccccc2)c(=O)c1N=Nc1ccc(C(=O)O)cc1	n	n	n	n	n	n

High-throughput results (PubChem)
